The values that follow come from PubChem BioAssay (NCATS).

Experiment [1] is described as follows: Cell Viability - MRC5 (AID 434; calls by dose curve;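 note: potency is the fitted concentration of half-maximal effect; cells exposed to compound for 40 hours at 37 °C; potency reflects cytotoxicity seen as loss of intracellular ATP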). Particulars: MRC5 lung fibroblast viability, qHTS. Summed up: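 Decrease in intracellular ATP, quantified by luciferase light output, reflects compound toxicity toward MRC5 cells exposed for 40 hr in complete culture medium. Concentration-response curves, scaled between DMSO and 100 uM tamoxifen, gave AC50 values.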
Experiment [2] is described as follows: Cell Viability - HUV-EC-C (AID 542). Note: nearly all actives have a fitted effect of over 35% in size. Note: potency is the fitted concentration of half-maximal effect. Particulars: HUV-EC-C endothelial cell viability, qHTS; series mostly up to 92.2 µM. An outline of the steps: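 Cells were seeded at 1000 per well and incubated 5 hr at 37 °C before compound addition. After 40 hr at 37 °C, CellTiter-Glo reagent was added for 20 min and luminescence read. AC50 values came from Hill-equation modelling.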

Experiment [3] is described as follows: Cellular Toxicity (caspase-3) HepG2 (AID 654).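 For caspase-3 activation: cells exposed to compound for 16 hours before reading; 0% = DMSO alone and 100% = caspase signal from 100 µM tamoxifen.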 Note: potency is the fitted concentration of half-maximal effect. The note with it: HepG2 caspase-3 activation, luminescence; series mostly up to 92.2 µM. An outline of the steps: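 Caspase 3/7 activation in HepG2 is measured as rising luminescence after a 16 hr treatment at 37 °C. Values are scaled between DMSO basal and 100 uM tamoxifen, and AC50 is fitted with the Hill equation.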

A short description of experiment [4]: Cellular Toxicity (caspase-3) HUV-EC-C (AID 656). Note: potency is the fitted concentration of half-maximal effect. The note with it: HUV-EC-C cells, caspase-3 activation (apoptosis); series mostly up to 92.2 µM. Summed up: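 HUV-EC-C endothelial cells, 1000/well, were pre-incubated 5 hr at 37°C, then exposed to compounds for 16 hr at 37°C. Caspase-Glo 3/7 luminescence was read after 20 min at room temperature. AC50 came from Hill fits, normalized to DMSO and 100 uM tamoxifen.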

Experiment [5] can be described thus: Cellular Toxicity (caspase-3) SHSY5Y (AID 657). Particulars: SH-SY5Y caspase-3 activation; series mostly up to 91.7 µM. Summed up: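 SH-SY5Y human neuroblastoma cells (1500/well) were treated with compounds for 16 h at 37 °C, then Caspase-Glo 3/7 luminescence was read after 1 h at room temperature. Data normalized to DMSO and 10 uM staurosporine; AC50 from Hill fits.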

Experiment [6] in a line: Cellular Toxicity (caspase-3) BJ (AID 658). Note: potency is the fitted concentration of half-maximal effect. Particulars: BJ fibroblasts, luminescence; Potency: caspase-3 activation; series mostly up to 91.7 µM. An outline of the steps:
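Plated BJ cells (1000/well) rested 5 hr, received compound for 16 hr at 37 °C, then Caspase-Glo 3/7 reagent for 1 hr at room temperature before luminescence reading.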

A short description of experiment [7]: Cellular Toxicity (caspase-3) MRC-5 (AID 659). Particulars: MRC-5 cells, luminescence, normalized: DMSO 0%, 10 µM staurosporine 100%; series mostly up to 91.7 µM. An outline of the steps:
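Apoptosis readout in MRC-5 cells: luciferase light generated after caspase 3/7 cleaves a peptide-aminoluciferin substrate, measured post 16 hr compound incubation at 37 °C.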

Experiment [8] is described as follows: Cellular Toxicity (caspase-3) Mesangial (AID 660).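 Note: combined caspase 3 and 7 activity read by Caspase-Glo luminescence; cells exposed to compound for 16 h before the caspase read.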 The note with it: mesangial cells, normalized: DMSO 0%, 100 µM tamoxifen 100%; series mostly up to 91.7 µM. An outline of the steps: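 Seed cells derived from normal human renal glomeruli, incubate 5 h, add compounds across concentrations and incubate 16 h at 37 °C. Caspase 3/7 activation is then quantified by luciferase light, with AC50 derived by Hill modeling.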

Experiment [9] in a line: Cellular Toxicity (caspase-3) H-4-II-E (AID 663).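 For caspase-3 activation: cells exposed to compound for 16 hr before readout.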 Note: potency is the fitted concentration of half-maximal effect. Particulars: H-4-II-E rat hepatoma; Potency: caspase-3 activation; series mostly up to 92.2 µM. An outline of the steps: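 Caspase 3/7 activation measured in H-4-II-E cells in complete culture medium after 16 hr treatment at 37 °C, using luciferase-coupled substrate readout; AC50 values come from Hill-equation fits of normalized concentration-response data.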

Experiment [10] in a line: Cellular Toxicity (caspase-3) Hek293 (AID 664).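 Note: cells exposed to compound for 16 h at 37 °C before readout.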 Particulars: HEK293 caspase-3 activation, DMSO = 0%, 100 µM tamoxifen = 100%; at 92.2 µM (top of the series). Summed up:
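qHTS, HEK293 (human embryonic kidney), 16 h cpd exposure in complete medium. Caspase-3/7 activation = luminescence increase; normalized to DMSO/100 uM tamoxifen; Hill-fit AC50.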

Experiment [11] is described as follows: Cellular Toxicity (caspase-3) N2a (AID 665).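 Note: compound exposure lasted 16 h at 37 °C before readout.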 The note with it: N2a cells, luminescence, normalized: DMSO 0%, 10 µM staurosporine 100%; series mostly up to 92.2 µM. An outline of the steps:
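Caspase-3/7 activation, measured as increased luminescence from aminoluciferin release, is quantified in mouse N2a cells exposed to compounds for 16 h. Values are normalized to DMSO and 10 uM staurosporine, with AC50 derived by Hill modelling.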

Experiment [12] is described as follows: Cellular Toxicity (caspase-3) Renal Proximal Tubule (AID 667).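 Note: cells exposed to compound for 16 hours at 37 °C before detection.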 Note: potency is the fitted concentration of half-maximal effect. Particulars: renal proximal tubule cells, primary cells freshly taken from rat; Potency: caspase-3 activation; series mostly up to 91.7 µM. An outline of the steps: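 Primary rat proximal tubule cells, 1000/well, 5 h plating at 37 °C, then compound 16 h at 37 °C. Caspase-Glo 3/7 reagent, 1 h RT, luminescence. Normalized to DMSO (basal) and 10 uM staurosporine (100%); Hill-fit AC50.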

A short description of experiment [13]: MultiTox-Fluor Cytotoxicity Assay - LYMP1-003 - Live Cells (AID 962).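 Note: 0% = DMSO only and full loss = 92 µM tetraoctylammonium bromide; cytotoxic hits lower the live-cell protease signal.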 Particulars: LYMP1-003 lymphoblastoid cells, MultiTox-Fluor live-cell protease fluorescence; series mostly up to 92.2 µM. An outline of the steps: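 Acute cytotoxicity is scored as a drop in live-cell protease activity in human lymphoblastoid LYMP1-003 cells after 16 hr compound exposure at 37 C. AC50 values come from Hill-equation modelling of concentration-response data.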

A short description of experiment [14]: Cell Viability - LYMP2-003 (AID 965).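 Note: cells exposed to compounds for 24 h before reading; nearly all actives have a fitted effect of over 50% in size.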 Note: potency is the fitted concentration of half-maximal effect. The note with it: LYMP2-003 lymphoblastoid cell viability; series mostly up to 92.2 µM. Summed up:
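Human lymphoblastoid cells (2500/well) were pre-incubated 5 hr at 37 C, then exposed to compounds over a concentration range for 24 hr at 37 C. Intracellular ATP was read by CellTiter-Glo luminescence; AC50 came from Hill-equation fits.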

A short description of experiment [15]: qHTS Assay for Identification of Small Molecule Inducers of Hypoxia Response (AID 2120; active = well fitted curve in the direction sought with a large enough effect in the signal ratio, with a control signal flat, not every such curve was filed as active; the % refers to the signal ratio; note: potency is the fitted concentration of half-maximal effect; for activation: 0% is about no effect). The note with it: hypoxia response reporter cells, beta-lactamase ratio readout; series mostly up to 104 µM. An outline of the steps: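 Cell-based qHTS for reporter induction: hypoxia response element controlled beta-lactamase in ME-180 cells. Compounds incubated 17 h at 37 degrees C; activity from blue/green (460/530 nm) ratio, inducers ranked by AC50.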
(Quantitative high-throughput screening tests each substance at several concentrations.)

Experiment [16] concerns the target Peroxisome proliferator-activated receptor alpha (Homo sapiens) (UniProt Q07869). In words: qHTS assay for small molecule agonists of the peroxisome proliferator-activated receptor alpha (PPARalpha) signaling pathway (AID 651778). Note: % of control where 0% means no effect. Particulars: PathHunter PPARalpha complementation, chemiluminescence, 6 h; max response: active compounds read high. An outline of the steps: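 Cells plated at 2,000/well and held overnight at 37 C, 5% CO2, then compound added by pin tool for 6 hr; after PathHunter detection reagent and 60 min at room temperature, chemiluminescence from enzyme complementation was read.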

Experiment [17] can be described thus: qHTS assay for small molecule agonists of the antioxidant response element (ARE) signaling pathway measured by Nrf2-dependant transcriptional activity - cell viability counter screen (AID 720653; active = well fitted curve in the direction sought with a large enough effect in the repeat runs; an effect the other way counts as inactive or inconclusive; note: potency is the fitted concentration of half-maximal effect; for max response: % is set by controls: 0 for no effect and ±100 for the full control effect). Particulars: ARE-bla HepG2 viability, CellTiter-Glo ATP luminescence, 16 h; max response: active compounds read low. An outline of the steps: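 ARE-bla HepG2 cells (2,000/well) rested 5 hrs at 37C/5% CO2, then exposed to compounds in DMSO for 16 hrs. Viability was read in the same wells as intracellular ATP by luminescence, 30 min at room temperature after reagent addition.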

Experiment [18] in a line: qHTS assay for cell viability of HEK293 cells (AID 743288). For max response: % is set by controls: 0 for no effect and ±100 for the full control effect. Note: nearly all actives have a fitted effect of over 50% in size. Note: potency is the fitted concentration of half-maximal effect. The note with it: ATP luminescence (CellTiter-Glo), 18 h; max response: active compounds read low. An outline of the steps: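 After 18 h compound exposure at 37 C, parental HEK293 cells (2,000/well) are lysed with CellTiter-Glo and luminescence is read following 30 min at room temperature.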
Experiment [19] in a line: qHTS assay for cell viability of the p53RE-bla HCT-116 cell line (AID 743292). Note: nearly all actives have a fitted effect of over 55% in size. Note: potency is the fitted concentration of half-maximal effect. Particulars: p53RE-bla HCT-116 viability, ATP luminescence, 16 h; series mostly up to 95 µM. Summed up:
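Viability of compound-treated p53RE-bla HCT-116 cells is taken from ATP-dependent luciferase luminescence. Treatment lasts 16 h at 37 C after a 5 h settling period; detection follows 30 min at room temperature.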

A short description of experiment [20]: Cellular Toxicity (caspase-3) NIH 3T3 (AID 666).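 Note: caspase signal read after 16 h compound exposure; 0% = DMSO basal and 100% = 100 µM tamoxifen stimulation.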 The note with it: NIH 3T3 caspase-3 activation, apoptosis/toxicity, 0% DMSO, 100% is 100 µM tamoxifen; series mostly up to 92.2 µM. Summed up: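 Cells were plated at 1000 per well and incubated 5 hr at 37°C, then compound was added for 16 hr. Caspase-Glo 3/7 reagent followed for 20 min at room temperature before luminescence was read.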

Values joined by “and” are separate entries in the source; they are usually repeats but may differ in a detail not shown here. Equal values may be shown once. A number with no mark means an inactive call. Results filed as inconclusive are left out. More than one record can exist for a structure, and the calls need not agree. Active and inactive are the calls of the source. Unless noted, calls come from the whole dose curve; as a rule, active = well fitted curve in the direction sought with a large enough effect; inconclusive = small, poorly fitted or top-dose-only effect, or another doubt; inactive = no such curve, though single readings can be large; an effect the other way counts as inactive or inconclusive.

Peroxisome proliferator-activated receptor alpha (Homo sapiens), sequence (Q07869 whole entry, looked up): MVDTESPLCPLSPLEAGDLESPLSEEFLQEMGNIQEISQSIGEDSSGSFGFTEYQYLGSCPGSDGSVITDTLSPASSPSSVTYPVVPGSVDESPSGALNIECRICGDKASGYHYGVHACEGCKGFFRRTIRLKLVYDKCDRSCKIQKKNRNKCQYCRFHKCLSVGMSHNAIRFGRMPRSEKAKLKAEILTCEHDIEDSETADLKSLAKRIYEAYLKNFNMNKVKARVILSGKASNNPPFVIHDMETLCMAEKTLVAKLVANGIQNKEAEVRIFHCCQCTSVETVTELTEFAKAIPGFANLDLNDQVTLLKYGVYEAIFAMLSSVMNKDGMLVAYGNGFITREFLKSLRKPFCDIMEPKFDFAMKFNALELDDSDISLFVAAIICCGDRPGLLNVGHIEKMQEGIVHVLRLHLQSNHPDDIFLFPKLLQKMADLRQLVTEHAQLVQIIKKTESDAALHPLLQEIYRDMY

Consider `O=C(O)/C=C/c1ccc(/C=C/C(=O)O)cc1`, for which, in [1], the Potency was greater than 92 µM. Further, the Potency entry in experiment [2], in experiment [3], in experiment [4], in [5], in experiment [6] and in experiment [9] was “inactive” each time. For the same compound, the Potency result in experiment [12], in experiment [13], in experiment [14], in experiment [15] and in [19] was “inactive” in each case. The outcome in experiment [7], in experiment [8] and in experiment [11] was inactive. For the same compound, the caspase-3 activation in experiment [10] is -11.2%. Also, the max response is -4.38% in [16], -1.74% in [17] and -14.7% in experiment [18].
For `C=CC(C)(O)CCCC(C)CCCC(C)CCCC(C)C` (configuration not stated), in experiment [1], the Potency was greater than 92 µM. The Potency entry in [2], in experiment [3], in experiment [4], in experiment [5], in experiment [6] and in experiment [9] was “inactive” each time. Also, the Potency entry in experiment [12], in experiment [13], in experiment [14], in experiment [15] and in experiment [19] was “inactive” each time. The call in experiment [7], in [8], in experiment [11] and in experiment [20] was inactive. Moreover, in [10], the caspase-3 activation was 1.05%. Further, the max response in [16] was 2.41%; in experiment [17], 0.618%; in experiment [18], -8.32%.
With `CC1=C(/C=C/C(C)=C/C=C/C(C)=C/C=O)C(C)(C)CCC1`, the Potency in [1] was 33.4 µM (active); in [2] it was 31.6 µM (active); in experiment [3], 63.1 µM (active); in [4] it was 39.8 µM (active); in [9], 31.6 µM (active); in experiment [12] it was 31.6 µM (active). Moreover, the Potency in [14] and in [19] was 50.1 µM (active) throughout. For the same compound, the Potency result in experiment [6] and in [15] was “inactive” each time. Further, the call in experiment [7] was inactive. Further, the max response is -2.8% in experiment [16] and 2.27% in [17].
With `C[C@@H]1CC2(OC(O)[C@]3(C)O[C@H]23)O[C@H]2C[C@@]3(C)[C@@H]4CC[C@H]5C(C)(C)C(O[C@@H]6OC[C@@H](O)[C@H](O)[C@H]6O)CC[C@@]56C[C@@]46CC[C@]3(C)[C@@H]12` (some centres not stated), the Potency was greater than 92 µM in experiment [1]; 31.6 µM (active) in experiment [3]; 31.6 µM (active) in experiment [6]; 70.8 µM (active) in experiment [17]; 44.7 µM (active) in experiment [18]. The Potency result in experiment [2], in experiment [4], in experiment [5], in [13], in experiment [14] and in [15] was “inactive” throughout. Besides, the Potency result in experiment [19] is “inactive”. Also, the compound was classed as inactive in [11]. Also, the max response in experiment [16] is 6.75%.
As for `Cc1c2ccccc2c(C)c2c1ccc1ccccc12`, the Potency in [1] was 17.9 µM (active); in experiment [15], 44.7 µM (active); in [17] it was 44.7 µM (active); in experiment [18], 44.7 µM (active). The Potency result in [3], in experiment [4], in experiment [5], in experiment [6], in experiment [9] and in experiment [12] was “inactive” each time. Moreover, the Potency entry in [13], in experiment [14] and in [19] was “inactive” throughout. The outcome in experiment [7], in experiment [8], in experiment [11] and in experiment [20] was inactive. Further, in [10], the caspase-3 activation was 2.33%. Further, the max response is 2.82% and -0.29% in experiment [16]; -7.46% in experiment [17]; -28% in [18].
Regarding `CC(=O)Nc1cccc(C)c1`, the Potency in experiment [1] is greater than 92 µM. The Potency result in [2], in experiment [3], in experiment [4], in experiment [5], in experiment [6] and in experiment [9] was “inactive” each time. Moreover, the Potency result in experiment [12], in experiment [13], in experiment [14], in [15] and in experiment [19] was “inactive” each time. In addition, the call in experiment [7], in experiment [8], in experiment [11] and in experiment [20] was inactive. In [10], the caspase-3 activation was -2.37%. In addition, the max response is -3.01% in experiment [16], -7.75% in experiment [17] and 2.07% in [18].
